Bioassay records: PubChem BioAssay, National Center for Advancing Translational Sciences (NCATS)
Shiga toxin inh – blocks Shiga toxin action in Vero cells; AID 2315; 290,000 compounds, 9.2% hits; Vero cells, Shiga toxin protein synthesis inhibition reporter; inhibition, % at 38.7 µM; in the data active = inhibition mostly above about 28%, no sharp cut-off; inactive = mostly below about 43%; note: 0% is about no effect
SARS PLpro yeast – blocks SARS-CoV papain-like protease in a yeast assay; Potency, µM (titrated, usually from 32.9 µM), for inactives: at the top dose activity, positive = growth rescue, hits mostly activators; S. cerevisiae expressing SARS-CoV PLpro, growth rescue; AID 485353; 330,000 compounds, 0.19% hits; note: potency is the fitted concentration of half-maximal effect; 0% is about no effect; nearly all actives have a fitted effect of over 55% in size
NS1 function inh – blocks influenza NS1 protein function; Potency, µM (titrated, usually from 46.1 µM), for inactives: at the top dose activity, positive = more growth; 270,000 compounds, 0.4% hits; AID 2326; note: potency is the fitted concentration of half-maximal effect; actives are rising curves; nearly all actives have a fitted effect of over 50% in size
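OD600 was taken as the measure of yeast growth restored by compound in an NS1-expressing S. cerevisiae strain. Cells had been washed out of glucose medium and diluted 1:100 into galactose -URA medium, pH 6.0.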
Cycloheximide cs – affects cycloheximide protein synthesis inhibition readout, counter-screen | max response, % | 300,000 compounds, 12% hits | cell reporter, cycloheximide protein synthesis inhibition counterscreen; in the data active = max response mostly above about 13%, no sharp cut-off; inactive = mostly below about 14%; note: read at 38.3 µM for the half of the compounds with a filed dose; 0% is about no effect
* marks the source's active call; other numbers are inactive results; ? = inconclusive; / = not tested or not shown; + = active, no number. In the library only some 12% were active in any assay of this set; here they are far more common. Unless noted, calls come from the whole dose curve.

SMILES	Shiga toxin inh	SARS PLpro yeast	NS1 function inh	Cycloheximide cs
COc1ccc(-c2nc(CN(C)C(C)c3ccon3)c(C)o2)c(C)c1C (centres undefined)	13	3%	0%	7
Cc1oc(-c2cccc3ccccc23)nc1CN1CCN(c2ncnc3ccccc23)CC1	-6	-1%	-12%	6
CS(=O)(=O)c1cccc(NC(=O)c2ccc(Cl)c(Cl)c2)c1	54*	0%	-8%	18
O=C(NCc1ccccn1)C(=O)Nc1nc(-c2ccccc2)cs1	23	-3%	4%	-3
COc1ccc2[nH]cc(CCNC(=O)COc3cc(C)cc4oc(=O)cc(C)c34)c2c1	-9	0%	-3%	-5
Cn1ccc(-c2ccccc2)n1	13	0%	/	19*
CCN(CC)S(=O)(=O)c1cccc(C(=O)N[C@H](C(=O)Nc2nc3ccccc3s2)C(C)C)c1	19	29%	5%	17*
Brc1ccc(-c2cnc(-c3cccs3)o2)cc1	92*	-27%	-42%	36*
O=C(NCCC1CCCCN1S(=O)(=O)c1ccc(F)cc1)C(=O)NCC1CCCO1 (centres undefined)	/	0%	/	/
Cc1ccc(CSCCNC(=O)/C=C/c2ccccc2Cl)cc1	6	-2%	5%	32*
O=C(COC(=O)CNC(=O)c1sc2ccccc2c1Cl)NC1CCS(=O)(=O)C1 (centres undefined)	/	0%	/	/
Cc1ccc(C2=NN(C(=O)CN3CCN(C4CCS(=O)(=O)C4)CC3)C(c3ccco3)C2)cc1 (centres undefined)	/	-2%	/	/
Cc1ccc(-c2cc(C(=O)N3CCOCC3)c3cc(C)ccc3n2)cc1	27	-4%	-22%	21*
COc1ccc(Cl)cc1C(=O)NC1=NCCS1	23	2%	6%	16*
CC(=O)N(C)c1ccc(NCc2cc(=O)oc3cc(C)c(O)cc23)cc1	2	0%	0%	12
CC1(c2ccccc2)NC(=O)N(CC(=O)Nc2ccc3c(c2)CCC3)C1=O (centres undefined)	/	0%	/	/
COc1ccccc1C(=O)NNC(=O)c1cccc(O)c1	21	-2%	?	23*
Clc1ccc(CSc2ncnc3c2ncn3[C@@H]2CCCCO2)cc1	/	/	-6%	/
CCn1ccc(C(=O)Oc2ccc(Cl)cc2)n1	56*	6%	-9%	22*
O=C(COC(=O)C1CC1)Nc1ccc(OC(F)F)cc1	24*	13%	-11%	26*
CCOP(=O)(OCC)/C(=N/OC(=O)c1ccc(Cl)cc1Cl)C(N)=O	9	0%	3%	-2
Cc1ccc(S(=O)(=O)N(C)C)cc1NC(=O)c1cc(=O)c2ccccc2o1	3	-2%	11%	3
Nc1ccccc1Nc1cc(-c2ccccc2)nn1-c1ccccc1	48	10%	27%	18*
CC(=O)NC1Sc2ccccc2N=C1c1ccccc1 (centres undefined)	111*	-8%	-73%	43*
O=[N+]([O-])c1ccc2c(c1)ncn2-c1ccccc1	19	29%	-1%	14
SMILES	Shiga toxin inh	SARS PLpro yeast	NS1 function inh	Cycloheximide cs
Cc1cccc(NC(=O)CCNS(=O)(=O)c2cccc3nsnc23)c1	-12	5%	-26%	1
COc1cccc2cc(C(=O)NCC3CCCO3)c(=O)oc12 (centres undefined)	33	-2%	0%	30*
C/C(=N\NC(=O)c1ccc([N+](=O)[O-])c(C)c1)c1ccccc1Cl	57*	-10%	-9%	28*
Cc1nonc1C(=O)N/N=C/c1ccccc1	87*	0%	-1%	39*
CCOC(=O)c1c(NC(C)=O)sc(/C(C)=N/Nc2ccc(C(=O)O)cc2)c1C	59*	2%	-2%	70*
CN(C(=O)c1ccccc1C(=O)OCC(=O)Nc1ccccc1)c1ccccc1	/	3%	/	/
CCCCNC(=O)CNC(=S)N(Cc1ccccc1F)C1CCCCC1	-11	0%	/	-3
O=C(NC(=S)NCCc1ccccc1)C1CCCCC1	55*	8%	7%	34*
CCCNc1nc(Cl)nc(NCc2cccnc2)n1	24	2%	3%	-2
Cn1c(SCC(=O)c2cc3ccccc3o2)nnc1-c1ccccc1	11	-11%	3%	7
O=C(Nc1cccc(Cl)c1)c1cnn2cccnc12	+	-14%	-12%	38*
Cc1c(C(=O)O)cnc2c([N+](=O)[O-])cnn12	1	0%	/	-1
O=C(Nc1ccc2c(c1)OCO2)NC1CCN(Cc2ccccc2)CC1	41*	-1%	-1%	36*
COc1ccc(C(=O)C(Cc2cc(C(C)=O)ccc2OC)N2CCCC2)cc1 (centres undefined)	-1	3%	/	1
CC(C)(C)NNC(=S)Nc1cccc(F)c1	3	0%	-4%	2
Cc1ccc(C2=N/C(=C/N3CCOCC3)C(=O)O2)cc1	68*	-4%	-4%	50*
O=C(NCCCN1CCOCC1)c1c(F)c(F)c(F)c(F)c1F	-5	-4%	16%	-2
Cc1ccc(N=CC=C2OC(C)(C)C(C)(C)O2)cc1	66*	5%	11%	20*
CCS(=O)(=O)c1ccc2oc(Nc3ccccc3Cl)nc2c1	80*	-5%	1%	45*
CSc1sc(C)cc1/C=N/O	-14	-15%	-11%	-1
O=C(Nc1ccc(Cl)c(Cl)c1)c1ccc(Cl)c(Cl)c1	89*	2%	4%	50*
CC1=NN(C(=O)Cc2ccc([N+](=O)[O-])cc2)C(O)(c2ccccc2)C1 (centres undefined)	-10	-3%	5%	-1
O=c1c2cn[nH]c2nc(SCc2c(F)cccc2F)n1-c1ccc(Cl)cc1	-16	-6%	/	-2
Cc1cc(C)nc(N/N=C/C2=C(O)CC(c3ccccc3)CC2=O)n1 (centres undefined)	-16	-5%	-41%	-3
O=[N+]([O-])c1nn(-c2ccc(Cl)cc2)n(O)c1=NCc1ccccc1	61	2%	/	36*
SMILES	Shiga toxin inh	SARS PLpro yeast	NS1 function inh	Cycloheximide cs
Cc1sc(NC(=O)CN(Cc2ccccc2)C(=O)C2CC2)c(C(N)=O)c1C	-13	0%	4%	2
CSc1ncnc2c1cnn2-c1ccc(C)cc1C	140*	-6%	/	35*
Cc1ccc(NC(=O)CN(C)C(=O)COc2cc(F)ccc2[N+](=O)[O-])cc1	24	0%	/	2
COc1ccccc1N=Nc1nc(-c2ccccc2)c(-c2ccccc2)[nH]1	-1	1%	-8%	12*
O=Cc1ccc(OCC(=O)Nc2ccccc2C(F)(F)F)cc1	0	0%	-1%	25*
O=C(NNC(=O)c1cc2ccccc2cc1O)NC1CCCCC1	23	14%	21%	12
Cc1ccc(NC(=O)C2CCN(S(=O)(=O)c3cc([N+](=O)[O-])ccc3Cl)CC2)nc1	/	0%	/	/
Cc1ccc2nc(NC(=O)/C=C/c3ccc4c(c3)OCO4)sc2c1	10	9%	?	3
COc1cc(C(=O)Oc2cccc(/C=N/NC(=O)c3cc(C)[nH]n3)c2)cc(OC)c1OC	15	-4%	-5%	15
COC(=O)CCCNC(=O)c1ccc2oc(CCCc3ccccc3)nc2c1	21*	1%	-13%	24*
Clc1nc(-c2ccccn2)nc2scc(-c3ccccc3)c12	+	-76%	-46%	93*
CC(c1ccccc1)n1c(-c2ccc(Cl)cc2)n[nH]c1=S (centres undefined)	11	12%	6%	-1
